Source: PubChem BioAssay (Sanford-Burnham Center for Chemical Genomics)
Most compounds without a hit are left out; they make up all but 6.3% or so of the library.
tim23-1 inh – growth inhibitors of tim23-1 mutant yeast, primary screen, luminescence, uHTS | S. cerevisiae tim23-1 growth, BacTiter-Glo luminescence, 24 h | inhibition, % at 20 µM | 1.3% of 330,000 active | AID 463212, 2010;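 active = growth inhibition of the mutant yeast at or above 50%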;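 note: temperature-sensitive mutant grown at 25 °C; plate controls were DMSO-treated mutant yeast for no effect and medium wells lacking yeast for full effect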
TIM10 inh – growth inhibitors of isogenic TIM10 control yeast, primary screen, counter-screen for tim10-1 yeast inhibitor project, luminescence, uHTS; S. cerevisiae TIM10 strain growth, BacTiter-Glo luminescence, 24 h; inhibition, % at 10 µM; 1.4% of 330,000 active;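 active = inhibition of 40% or more at the single tested concentration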;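 note: wild-type TIM10 isogenic control strain grown at permissive 25 °C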
Mdm2 MdmX PPI – inhibitors of human Mdm2-MdmX association, primary screen, cell-based, luminescence, split luciferase, SaOS-2, uHTS. SaOS-2 split-luciferase Mdm2/MdmX complementation. 3% of 330,000 active. inhibition, % at 8 µM. Protein Mdm4 (Homo sapiens) + E3 ubiquitin-protein ligase Mdm2 (Homo sapiens), …. AID 485346, 2010;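 active = inhibition of at least 50% at 8 µM in the primary screen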
MPTP block – mitochondrial permeability transition pore inhibitors, primary screen, biochemical, isolated mouse mitochondria, absorbance; 1.4% of 360,000 active; inhibition, % at 10 µM; Ca2+ swelling absorbance, 30 min;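 active = inhibition of 50% or more, scaled per plate between neutral and stimulator controls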;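 note: 0% = DMSO wells given calcium and 100% = 1 mM EGTA wells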
tim10-1 inh – growth inhibitors of tim10-1 mutant yeast, primary screen, luminescence, uHTS. S. cerevisiae tim10-1 ts strain growth, BacTiter-Glo, 24 h. inhibition, % at 20 µM. 2.2% of 330,000 active. AID 463190, 2010;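 active = inhibition of at least 40%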;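 note: mutant grown at 25 °C; 0% = DMSO wells with yeast and 100% = wells holding no yeast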
Mdm2 MdmX conf – Mdm2-MdmX complex disruptors, retested hits, confirmation, luminescence, single concentration; shares compounds with Mdm2 MdmX PPI; Mdm2-MdmX binding, luminescent assay; inhibition, % at 8 µM; 55% of 10,000 active; AID 489028, 2010; in the data active = inhibition above about 40%
FLuc counter – full-length luciferase signal inhibition, confirmation, counter-screen for Mdm2/MdmX interaction inhibitor project, cell-based, single concentration, SaOS-2; AID 504607, 2011; 77% of 6,200 active; shares compounds with Mdm2 MdmX PPI; inhibition, % at 8 µM; SaOS-2 full-length luciferase counterscreen, luminescence;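 active = mean inhibition at 8 µM reaching about 37%, which flags the compound as non-specific, limit read from the data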;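 note: p53-null SaOS-2 cells with luciferase driven by a doxycycline-inducible promoter; compound on cells about two nights before reading with doxycycline added after day one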
* hit, by the source's call; nt = no result shown.

SMILES	tim23-1 inh	TIM10 inh	Mdm2 MdmX PPI	MPTP block	tim10-1 inh	Mdm2 MdmX conf	FLuc counter
CN(C)CCNc1nc(Oc2ccccc2)c2sccc2n1	nt	nt	nt	0	nt	nt	nt
COc1ccc(NC(=O)CCSc2ccc(C)cc2)cc1	20	-6	13	0	11	nt	nt
N=c1sc2ccccc2n1-c1ccccc1	1	-9	79*	-1	12	62*	57*
Cc1c(C(=O)NCc2cccc(C(F)(F)F)c2)sc(=O)n1Cc1ccc(S(=O)(=O)N(C)C)cc1	nt	nt	nt	0	nt	nt	nt
CC(C)CNc1ncnc2c1sc1nc(N3CCOCC3)c3c(c12)CC(C)(C)OC3	8	3	19	2	26	nt	nt
CC(=O)Nc1ccc(NC(=O)COc2ccc(Br)cc2C)cc1	13	-8	-41	0	14	nt	nt
CC(=O)NC(c1ccco1)c1ccc2cccnc2c1O (centres undefined)	17	-11	72*	-3	30	54*	28
O=C1c2ccccc2OC2(C=Cc3ccccc3O2)N1Cc1ccccc1 (centres undefined)	25	15	54*	-5	27	48*	40*
CC(C)NC(=O)N(C)C[C@H]1OCCCC[C@@H](C)Oc2ccc(N(C)C)cc2C(=O)N([C@H](C)CO)C[C@@H]1C	nt	nt	nt	-1	nt	nt	nt
Cc1ccc(C(NC(=O)N2CCOCC2)=C(Cl)Cl)cc1F	19	12	51*	-1	0	12	nt
COc1ccc(C(NC(=O)CC(C)C)c2c(O)ccc3ccccc23)cc1 (centres undefined)	22	14	9	2	23	nt	nt
COc1ccc(NC(=O)c2cc(-c3cc(Cl)ccc3O)n[nH]2)c(OC)c1	6	4	69*	1	-10	3	nt
COc1ccc(C2c3ccc4ccccc4c3Oc3ncn(CCCN(C)C)c(=N)c32)cc1 (centres undefined)	-4	4	100*	-4	18	100*	51*
Cc1ccc(O)c(NC2=C(Cl)C(=O)N(Cc3ccccc3)C2=O)c1	nt	nt	nt	1	nt	nt	nt
O=C(CSc1ncccn1)N(Cc1cccnc1)C(CCc1ccccc1)c1nc2ccccc2[nH]1 (centres undefined)	nt	nt	nt	-2	nt	nt	nt
O=S(=O)(c1ccc(OCC2CO2)cc1)c1ccc(OCC2CO2)cc1 (centres undefined)	12	22	87*	1	13	34	nt
CCCCn1c(=N)n(CC(=O)c2ccco2)c2ccccc21	11	14	-11	0	4	nt	nt
COc1ccccc1NC(=S)N(Cc1ccco1)Cc1cc2cc(C)c(C)cc2[nH]c1=O	8	19	59*	0	5	54*	56*
Cc1cccc(C)c1NC(=O)CN1C(=O)S/C(=C\c2cccn2C)C1=O	5	13	80*	0	13	2	nt
O=C1N(c2ccccc2C(F)(F)F)O[C@]1(c1ccccc1)C1CCCC1	11	3	79*	0	-55	53*	50*
NC(=O)C1CCN(C(=O)CCC(=O)c2cccs2)CC1	11	-1	4	0	7	nt	nt
COC(=O)c1cccc(Nc2c3c(nc4ccccc24)CCC3)c1	13	3	64*	1	15	68*	63*
COc1ccc(OCC(=O)Nc2cc(-c3nn(C)c(=O)c4ccccc34)ccc2N2CCOCC2)cc1	7	1	67*	0	0	19	nt
O=C(NC(=S)Nc1c(Cl)cc(Cl)cc1Cl)c1ccccc1	nt	nt	nt	2	nt	nt	nt
CC(=O)O[C@@]12CO[C@@H]1C[C@H](O)[C@@]1(C)C(=O)[C@H](O)C3=C(C)[C@@H](OC(=O)[C@H](O)[C@@H](NC(=O)OC(C)(C)C)c4ccccc4)C[C@](O)([C@@H](OC(=O)c4ccccc4)[C@H]21)C3(C)C	8	9	56*	nt	9	62*	53*
Nc1nc(-c2ccccc2)nc(-c2ccccc2O)n1	19	9	62*	0	31	25	nt
COc1ccc(-c2nn(-c3ccccc3)cc2/C=N/O)cc1OC	27	18	28	1	21	nt	nt
